# Sampled rows, rich in hits. Any-hit rate of the full collection: about 4.8%.
# APP 5UTR inh – APP translation inhibition; inhibition, % at 2 µM; SH-SY5Y APP 5'UTR-luciferase reporter, luminescence; 190,000 tested, 0.82% active;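 active means inhibition above a set limit, derived from the sample mean plus 3 SD, cut at about 45% in these data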
# Wee1 degr inh – inhibitors of human Wee1 degradation; P30291; HeLa Luc-Wee1K328M stability, luciferase luminescence; 100% = proteasome inhibitor MG132 effect; reporter increase, % at 5 µM; 220,000 tested, 1.2% active; AID 1321;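 active means activation above the mean of all tested compounds plus 3 SD, set per screening run, cut at about 8.8% in these data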;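 further: cells exposed to compound for 20 h before luminescence read; 0% = DMSO alone and 100% = MG132 at 30 µM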
# Target sequence (P30291 whole entry K328M): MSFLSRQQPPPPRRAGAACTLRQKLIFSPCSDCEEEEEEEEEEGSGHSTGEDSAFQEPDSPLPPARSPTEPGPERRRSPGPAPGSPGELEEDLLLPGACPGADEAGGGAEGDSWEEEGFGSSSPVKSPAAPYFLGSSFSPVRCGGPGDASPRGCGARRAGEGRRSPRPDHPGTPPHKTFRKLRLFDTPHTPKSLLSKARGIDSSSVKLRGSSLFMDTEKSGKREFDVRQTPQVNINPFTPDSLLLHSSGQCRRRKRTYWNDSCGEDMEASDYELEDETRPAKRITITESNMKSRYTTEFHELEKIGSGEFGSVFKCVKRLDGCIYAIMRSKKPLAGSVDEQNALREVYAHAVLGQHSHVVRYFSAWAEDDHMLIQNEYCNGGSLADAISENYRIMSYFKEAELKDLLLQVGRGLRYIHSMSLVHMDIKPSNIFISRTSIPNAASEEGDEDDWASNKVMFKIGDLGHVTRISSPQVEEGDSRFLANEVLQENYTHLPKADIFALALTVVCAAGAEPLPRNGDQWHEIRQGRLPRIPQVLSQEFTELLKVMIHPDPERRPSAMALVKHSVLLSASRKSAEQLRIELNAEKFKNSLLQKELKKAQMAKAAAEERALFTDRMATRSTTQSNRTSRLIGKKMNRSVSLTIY
# APP 5'UTR act – activates APP 5'UTR luciferase reporter. SH-SY5Y APP 5'UTR luciferase reporter, luminescence; zero percent = DMSO vehicle wells. activation, % at 2 µM. 190,000 tested, 1% active;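 active means activation above a set limit, based on mean plus 3 SD of controls, cut at about 140% in these data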
# STAT1 act – activators of IFN-gamma induced STAT1 signaling | NIH 3T3 STAT1-luciferase reporter, luminescence; 100% = IFN-gamma alone, no compound | activation (% of control), % at 5.5 µM | 200,000 tested, 2.6% active;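 active means activation above the screen-wide mean activation plus 3 SD, cut at about 130% in these data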;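 further: raw ratio to IFN-gamma control signal so 100% means no change and 0% no light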
# NF-kB neuron act – raises NF-kB expression in human neuronal cells | NF-kB reporter expression; hits give high values | fold change at 12.5 µM | 190,000 tested, 1.6% active | AID 1239; in the data active means fold change above about 3.3
# Hsp70 act – transcriptional activators of Hsp70; HeLa Hsp70 promoter luciferase reporter, luminescence; scaled: vehicle 0, proteasome-inhibitor control 100%; activation, % at 10 µM; 200,000 tested, 0.04% active;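 active means activation above the mean across all tested compounds plus 3 SD, cutoff set per campaign, cut at about 5.5% in these data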;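 further: 100% = MG132 at 30 µM as the positive control and 0% = DMSO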
# Wee1 stab conf – human Wee1 degradation inhibition, confirmation | shares compounds with Wee1 degr inh | HeLa Luc-Wee1K328M degradation, luminescence; vehicle 0%, proteasome-blocked wells 100% | activation, % at 5 µM | 1,100 tested, 4% active; in the data active means activation above about 8.9%
# Active calls of the source: *; / = not tested or not shown.
SMILES,APP 5UTR inh,Wee1 degr inh,APP 5'UTR act,STAT1 act,NF-kB neuron act,Hsp70 act,Wee1 stab conf
CCOc1ccc(Cc2noc3c2C(=O)CCC3)cc1OCC,10.4,17.1*,-10.4,101.1,0.91,1.5,2.3
COCCn1c(C)cc(C(=O)CSc2nnc3ccccn23)c1C,/,0.8,/,71.9,0.67,-0.4,/
O=C(O)/C=C/c1cnn(-c2ccccc2)c1,-89.9,15.1*,89.9,73.8,1.95,-0.2,-4.8
COC(=O)CC1C(=O)NCCN1C(=O)CSc1nc2ccccc2o1 (centres undefined),11.4,12.4*,-11.4,102.6,1.19,0.2,-1.5
CC(/C=N/N1CCN(c2ccccc2)CC1)=C\c1ccccc1,-1.6,-0.1,1.6,101.8,1.62,0.3,/
CC(=O)Nc1ccc2c(c1)OCCOCCOc1cc(NC(C)=O)ccc1OCCOCCOCCO2,-1.9,0.4,1.9,101.4,1.15,-0.3,/
CNC(=S)N/N=C/c1c(C)nn(-c2ccc(F)cc2)c1Cl,-12.1,4.4,12.1,103.5,1.62,0.3,/
COc1ccc2c(=O)c(-c3ccccc3)coc2c1,-158.4,9.9*,158.4*,129.8*,7.31*,-0.2,4.4
CC(=O)Nc1ccc(S(=O)(=O)Nc2nc3cc4c(cc3nc2Cl)OCCO4)cc1,/,11.2*,/,/,/,/,5.1
CCOc1ccc(NC(=S)Nc2ccc(OCc3ccccc3)cc2)cc1,13.9,16.5*,-13.9,93.2,1.08,-0.5,1.0
C(=C\c1ccco1)/c1nc2ccccc2[nH]1,-135.8,13.6*,135.8*,110.7,5.05*,-0.2,2.9
CCOC(=O)c1c(Nc2ccccc2OCCOC)n[nH]c1C,/,11.4*,/,/,/,/,0.0
Cc1ccc(C(=O)N2CCN(c3ccccc3Cl)CC2)cc1[N+](=O)[O-],5.0,-1.3,-5.0,93.5,0.98,0.0,/
CCCn1ncc(CN2CCN(Cc3ccc(C)o3)C(CCO)C2)c1C (centres undefined),/,11.2*,/,/,/,/,2.5
OCCN1CCN(c2ncnc3c2sc2nc(N4CCOCC4)c4c(c23)CCC4)CC1,6.2,2.1,-6.2,98.3,0.52,-0.3,/
Cc1ccc(NC(=O)CCC(=O)c2cccs2)c(O)c1,/,14.5*,/,/,/,/,-0.2
CC(C)(C)NC(=O)C(c1ccc(F)cc1)N(Cc1cccs1)C(=O)c1ccc(CN2CCOCC2)o1 (centres undefined),-5.3,10.9*,5.3,91.2,0.94,-0.1,1.6
COc1ccc(/C=N/N=C(\N)c2nonc2N)cc1OC,-51.5,11.2*,51.5,141.1*,2.03,0.1,-0.2
Oc1c(CN2CCOCC2)cc(-c2ccccc2)cc1CN1CCOCC1,-28.3,-1.2,28.3,94.0,1.23,-0.5,/
COc1cccc(OC(=O)c2cc3ccccc3oc2=O)c1,15.0,15.5*,-15.0,108.4,1.09,0.1,0.6
COc1ccc(Br)cc1CNC(=O)CCCc1cn(C)c2ccccc12,-10.1,11.1*,10.1,91.8,0.95,-0.1,-3.9
CC(C)c1ccc2[nH]c(O)c(N=NC(=O)c3cccc(S(=O)(=O)Nc4ccccc4Cl)c3)c2c1,-26.4,19.9*,26.4,102.6,1.14,0.2,0.4
Cc1oc(-c2cccc(Cl)c2)nc1CSCC(=O)O,-0.9,-2.3,0.9,102.0,1.04,-0.4,/
CC(/C=N/Nc1nc(C)cc(=O)[nH]1)=C\c1ccccc1,-11.6,-2.3,11.6,108.7,1.25,0.2,/
CCOc1ccccc1NC(=O)Nc1cccc(C(C)=O)c1,7.7,15.0*,-7.7,95.5,1.34,0.4,2.0
SMILES,APP 5UTR inh,Wee1 degr inh,APP 5'UTR act,STAT1 act,NF-kB neuron act,Hsp70 act,Wee1 stab conf
CC(C)n1c(NCCO)nc2ccccc21,1.1,11.0*,-1.1,97.4,1.09,-0.2,-1.5
O/N=C/c1cc(Br)ccc1OCc1ccc(F)cc1,-11.9,-0.2,11.9,116.2,/,0.1,/
O=C(Nc1ccon1)c1cccc(S(=O)(=O)N2CCCC2)c1,-6.0,29.0*,6.0,104.0,0.88,-0.2,-0.5
COC(=O)Cn1c(=O)c(C)nc2ccccc21,3.9,12.9*,-3.9,101.7,1.12,-0.1,-3.6
O=S(=O)(c1ccc(Oc2ccc(S(=O)(=O)N(CCO)CCO)cc2)cc1)N(CCO)CCO,8.6,4.0,-8.6,105.0,0.99,0.0,/
Cc1cccc(C)c1NC(=O)c1c(-c2ccccc2)noc1C,-1.1,11.3*,1.1,102.0,1.03,-0.1,1.9
CC(C)/C=N/Nc1nc2c(c(=O)n(C)c(=O)n2C)n1C,/,11.6*,/,/,/,/,0.4
COc1cccc(CN2CCC(C(=O)N3CCN(c4ccccc4F)CC3)CC2)c1OC,1.2,-2.0,-1.2,103.9,1.2,0.2,/
O=C(c1ccccc1Nc1ccc(SC(F)F)cc1)N1CCCCC1,-18.1,3.3,18.1,95.0,0.83,-0.3,/
O=C(N=Nc1c(O)[nH]c2ccccc12)c1cccc(S(=O)(=O)Nc2ccccc2Cl)c1,-0.5,6.2,0.5,107.2,1.1,-0.1,/
O=C(NC1CCCCC1)c1cc2nc(-c3ccco3)cc(C(F)(F)F)n2n1,-3.8,-2.3,3.8,94.2,1.24,-0.2,/
CN(C)c1ccc(-c2nnc(-c3cccs3)o2)cc1,-163.3,15.5*,163.3*,75.5,7.23*,-0.2,-1.1
O=C(CCC(=O)Nc1nnc(C2CCCCC2)s1)NCC1CCCO1 (centres undefined),2.8,15.6*,-2.8,91.7,1.2,-0.3,1.8
Cn1c(=O)c2c(nc(CN3CCN(c4ccccc4F)CC3)n2CCCc2ccccc2)n(C)c1=O,-23.0,-1.2,23.0,95.0,/,0.1,/
COc1ccc2cc3cc(C(=O)Nc4ccc5c(c4)OCO5)oc3nc2c1,-8.3,-1.1,8.3,105.9,1.24,-0.5,/
COc1ccc(CCC(=O)N(C)CC(=O)Nc2cc(C)ccc2C)cc1,4.6,17.4*,-4.6,97.7,1.06,-0.1,1.2
COC(=O)CC1COc2ccccc2N1C(=O)c1ccc(C(C)(C)C)cc1 (centres undefined),10.0,0.8,-10.0,98.4,0.86,-0.5,/
O=C(NC1=NCCS1)c1ccc(Cl)c(S(=O)(=O)N2CCCCCC2)c1,-15.9,0.2,15.9,103.7,1.09,-0.1,/
COc1cc(C2=NOC(C(=O)NCc3cccs3)C2)cc(OC)c1OC (centres undefined),/,11.1*,/,103.4,1.75,-0.6,15.3*
CCC(Sc1ncnc2c1nnn2-c1ccc(F)cc1)C(=O)OC (centres undefined),-8.9,0.7,8.9,116.8,2.12,0.3,/
Cc1cccc2nc3ccccc3nc12,3.4,-1.1,-3.4,100.8,0.99,0.0,/
C(=N\Nc1nc2ccccc2s1)/c1ccccn1,/,-4.1,/,/,/,/,/
COc1cccc(C2Nc3cc(Cl)c(S(N)(=O)=O)cc3S(=O)(=O)N2)c1 (centres undefined),3.2,-0.3,-3.2,94.2,1.18,0.1,/
Cc1cccc(NC(=O)Cc2noc3ccccc23)c1C,-26.6,1.4,26.6,103.8,1.14,-0.2,/

# Screening results from PubChem BioAssay.
